The source of these data is PubChem BioAssay AID588448 (NMMLSC, 2011).

Molecules are shown by their SMILES. A number with no mark means an inactive call.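 The calls were made as follows: active = half-maximal concentration under 30 µM, fit with over 36% top-dose inhibition and error below a fifth of it; inactive = the rest.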

Integrin alpha-4 (Homo sapiens), sequence (P13612 whole entry, looked up): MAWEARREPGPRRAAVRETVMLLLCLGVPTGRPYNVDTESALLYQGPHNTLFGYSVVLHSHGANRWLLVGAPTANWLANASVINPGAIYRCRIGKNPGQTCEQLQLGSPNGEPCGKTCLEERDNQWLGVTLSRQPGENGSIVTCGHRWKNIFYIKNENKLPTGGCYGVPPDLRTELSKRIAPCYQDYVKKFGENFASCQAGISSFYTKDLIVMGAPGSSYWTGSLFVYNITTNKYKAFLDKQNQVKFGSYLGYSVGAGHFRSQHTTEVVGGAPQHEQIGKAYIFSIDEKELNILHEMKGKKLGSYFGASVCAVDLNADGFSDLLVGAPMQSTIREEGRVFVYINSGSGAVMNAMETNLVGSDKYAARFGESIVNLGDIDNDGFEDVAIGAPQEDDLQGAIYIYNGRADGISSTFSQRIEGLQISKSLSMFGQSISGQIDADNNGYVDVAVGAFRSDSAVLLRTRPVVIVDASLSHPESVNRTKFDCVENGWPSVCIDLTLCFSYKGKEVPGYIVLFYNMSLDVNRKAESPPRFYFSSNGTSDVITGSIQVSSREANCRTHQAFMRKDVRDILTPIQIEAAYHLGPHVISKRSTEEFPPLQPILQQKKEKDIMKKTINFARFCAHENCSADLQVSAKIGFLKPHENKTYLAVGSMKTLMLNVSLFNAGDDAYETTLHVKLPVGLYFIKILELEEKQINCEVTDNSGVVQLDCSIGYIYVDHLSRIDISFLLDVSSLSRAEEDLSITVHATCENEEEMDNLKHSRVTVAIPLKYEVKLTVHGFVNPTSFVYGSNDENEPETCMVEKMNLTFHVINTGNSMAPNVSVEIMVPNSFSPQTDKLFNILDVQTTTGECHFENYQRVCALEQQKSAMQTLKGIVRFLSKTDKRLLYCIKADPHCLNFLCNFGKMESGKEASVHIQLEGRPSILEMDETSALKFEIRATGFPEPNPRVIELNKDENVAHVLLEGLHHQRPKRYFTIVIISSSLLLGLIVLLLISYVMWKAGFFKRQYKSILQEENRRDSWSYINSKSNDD

The test addresses Integrin alpha-4 (Homo sapiens) (UniProt P13612). Put plainly: allosteric VLA-4 ligands by LIBS antibody binding, SAR follow-up, U937 cells, powder samples, set 2 (AID 588448). Conditions: HUTS-21 LIBS mAb binding, flow cytometry; series mostly up to 66.7 µM; inhibition: at the top concentration. Background: In flow cytometry, cells or beads pass a laser one at a time.
In the case of `Cc1ccc(C)n1-c1ccc(C(=O)N(C)Cc2ccco2)cc1`, the “inhibition” value was 2.7.
In the case of `Cc1nc2ccccc2n1CCc1noc(COc2ccccc2)n1`, the “inhibition” value was 3.66.
As for `COc1ccc(-c2nn(Cc3ccccc3)cc2C(=O)N2CCC2)cc1`, the figure is -0.18; as for `O=C(c1ccc(OCCN2CCCCC2)cc1)c1c(-c2ccc(O)cc2)sc2cc(O)ccc12`, -87.7; as for `Cn1cc(C(=O)N2CCCC2c2nc3ccccc3s2)cn1` (centres undefined), 7.19.
As for `CCOc1ccccc1N1CC(c2nc3ccccc3n2C)CC1=O` (centres undefined), the figure is 26.1; as for `COc1ccccc1Cn1c(C2CC(=O)N(C)C2)nc2ccccc21` (centres undefined), 4.63; as for `Cc1oc(-c2cccs2)nc1CN1C(=O)C2CC=CCC2C1=O` (centres undefined), 4.95.
Consider `CCn1c(C2CC(=O)N(c3ccccc3OC)C2)nc2ccccc21` (centres undefined), for which the “inhibition” value was 39.6.
As for `CN(Cc1ccco1)C(=O)c1ccc(-n2cnc3ccccc32)cc1`, the figure is 13; as for `COc1ccc(C2CCCN2C(=O)c2sccc2C)cc1OC` (centres undefined), 6.87.
As for `COCCn1c(C2CC(=O)N(c3ccccc3C)C2)nc2ccccc21` (centres undefined), the figure is 10.7; as for `CSc1ccccc1OCc1cc(C(=O)N2CCCC2)no1`, 7.51.
Turning to `COCCn1c(C2CC(=O)N(Cc3ccco3)C2)nc2ccccc21` (centres undefined), the “inhibition” value was 7.51.
As for `O=C1C2CC=CCC2C(=O)N1Cc1csc(Cc2ccccc2)n1` (centres undefined), the figure is 15.8.
For the compound `CCN1CC(c2nc3ccccc3n2Cc2ccccc2)CC1=O` (centres undefined), the “inhibition” value was 24.2.
Consider `COCCn1c(C2CC(=O)N(c3cccc(C)c3)C2)nc2ccccc21` (centres undefined), for which the “inhibition” value is -13.7.
As for `COc1ccccc1N1CCN(CC(=O)c2ccc(F)cc2)CC1`, the figure is -8.2; as for `COc1cc(OCc2ccccc2)ccc1CN1CCN(C)CC1`, -6.27; as for `Cc1cc(C(=O)N2CCCC2c2nc3ccccc3s2)on1` (centres undefined), 22.9.
As for `CCOCCn1c(C2CC(=O)N(c3ccccc3)C2)nc2ccccc21` (centres undefined), the figure is 12.3; as for `CCn1c(C2CC(=O)N(CCc3ccccc3)C2)nc2ccccc21` (centres undefined), 23.5; as for `Cc1cc(C(=O)N2CCCC2c2ccc3c(c2)OCCO3)sc1C` (centres undefined), 5.59.
As for `CCN1CC(c2nc3ccccc3n2CCOc2ccccc2)CC1=O` (centres undefined), the figure is 14.6; as for `COCC(=O)N1CCC2(CCCN(CCc3ccccc3)C2=O)C1` (centres undefined), 38.
Turning to `Cc1ccc(-c2nc(CN3C(=O)C4CC=CCC4C3=O)cs2)cc1` (centres undefined), the “inhibition” value is 5.59.
On to `CC(=O)N(C)Cc1nc2ccccc2n1CCOc1ccc(C)cc1`, for which the “inhibition” value was 22.3.
As for `Cc1nc(C)c(C(=O)N2CCCC2c2nc3ccccc3s2)s1` (centres undefined), the figure is 5.91.
For `CN1CC(c2nc3ccccc3n2CCOc2ccccc2)CC1=O` (centres undefined), the “inhibition” value is -8.52.
